# Assay results as given in PubChem BioAssay AID431 (Sanford-Burnham Center for Chemical Genomics, 2006).
# “And” between values parts separate entries of the source, which are not always exact repeats. Equal values may be shown once. Hit rate of the full screen: of about 63,000 compounds, about 1,100 (1.7%) were called active.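 How the source made its calls: active means compounds whose percent cytotoxicity in the single-dose primary screen, scaled between solvent and toxic-drug controls, exceeds 50; inactive means the rest.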 For the sample, actives were picked, then their nearest neighbours and some compounds at random. Measured potencies and affinities stand elsewhere.
# Assay: viability loss of HPDE-C7K cells – cell-based, fluorescence, HTS, primary screen (AID 431);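 further: 0% = DMSO solvent wells and 100% = doxorubicin-treated wells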
# Settings: HPDE-C7K KRASV12 cells, Alamar Blue viability, 48 h; at 10 µM; active compounds read high
row,Structure (SMILES),cytotoxicity
1,Cc1cc(NCCCN)nc(-c2ccccc2O)n1,22.2% (inactive)
2,O=C(Nc1c(C(=O)N2CCCCC2)cnn1-c1ccccc1)c1ccco1,-3.5% (inactive)
3,O=C(O)c1ccccc1C(=O)c1cccs1,-9.3% (inactive)
4,CCNC(=O)C1CC(=O)N(Cc2ccc3c(c2)OCO3)C(=Nc2ccc(F)cc2)S1 (stereo unspecified),62.1% (active)
5,Cc1cc(C)c(S(=O)(=O)Nc2ccc(O)cc2)cc1C,13% (inactive)
6,COc1cc(NC(=O)c2ccccc2)c(OC)cc1NC(C)=O,-2.1% (inactive)
7,Oc1ccc2cccnc2c1,4.8% (inactive)
8,COc1ccc(CN2C(=O)NC3(CCCCCC3)C2=O)cc1F,-2.8% (inactive)
9,COc1cc2nc(N3CCN(C(=O)C4CCCO4)CC3)nc(N)c2cc1OC (stereo unspecified),-6.8% (inactive) and -0.8% (inactive)
10,COC(=O)c1ccc(-c2nc3ccc(C)cc3o2)cc1,54.8% (active)
11,COc1ccc(-c2oc3ncn4nc(Cc5ccccc5)nc4c3c2-c2ccc(OC)cc2)cc1,57% (active)
12,CCOC(=O)N1CCC(NC(=O)c2cc(C(=O)Nc3cccc(OC)c3)ccc2CO)CC1,1.1% (inactive)
13,O=c1cc(-c2ccccc2)[nH]n1-c1nc2ccccc2s1,79% (active)
14,c1csc(CSc2nc3ccccc3s2)c1,-17.1% (inactive)
15,O=C(CSc1nc2cc(Cl)ccc2s1)NC(=O)NCc1ccco1,-8.3% (inactive)
16,N=c1n(Cc2ccccc2)c2ccccc2n1CC(O)COc1ccccc1 (stereo unspecified),53% (active)
17,Cc1ccc(NS(=O)(=O)c2cc(C(=O)N3CCOCC3)ccc2C)cc1C,-4.4% (inactive)
18,CCOC(=O)N1CCN(C(=O)Nc2ccc(Cl)cc2Cl)CC1,0.2% (inactive)
19,CCS(=O)(=O)N1CCN(c2ccccc2F)CC1,-12.1% (inactive)
20,CNC(=O)C1CCC(=O)N1Cc1ccc(C)cc1 (stereo unspecified),-0.7% (inactive)
21,CCOC(=O)C1CCN(c2nc3ccccc3nc2C(C#N)C(=O)OC(C)COC)CC1 (stereo unspecified),6.6% (inactive)
22,CCNC(=O)C1CC(=O)N(Cc2ccc3c(c2)OCO3)C(=Nc2ccc(OCC)cc2)S1 (stereo unspecified),10% (inactive)
23,Cc1nc(-c2ccc3c(c2)OCO3)cs1,-26.4% (inactive)
24,CCOC(=O)COc1ccc(S(=O)(=O)NCCC2=CCCCC2)cc1,53.1% (active)

row,Structure (SMILES),cytotoxicity
1,COc1ccc(CCNS(=O)(=O)c2cccc(F)c2)cc1OC,-5.1% (inactive)
2,Cn1c(=O)c2c(nc(NCc3cccnc3)n2Cc2cccc(C(F)(F)F)c2)n(C)c1=O,-17.6% (inactive)
3,COc1ccccc1NC(=O)Nc1c(C)n(C)n(-c2ccccc2)c1=O,-1.8% (inactive)
4,CC1=C(C#N)C(C)C2=C(CC(C)(C)CC2=O)N1 (stereo unspecified),-3.6% (inactive)
5,N#Cc1nc(-c2ccc(OCc3ccc(Cl)cc3)cc2)oc1N1CCOCC1,-19.7% (inactive)
6,CN1C(=O)CC(C(=O)Nc2ccc(F)cc2)SC1=Nc1ccc2c(c1)OCO2 (stereo unspecified),12.5% (inactive)
7,c1ccc2c(c1)[nH]c1c(N3CCOCC3)ncnc12,-3.2% (inactive)
8,CCOC(=O)c1c(CNCCN(CC)CC)n(C)c2cc(Br)c(OC)cc12,71.2% (active)
9,COc1ccc(-c2nc(CS(=O)CC(=O)NCc3ccco3)c(C)o2)cc1OC (stereo unspecified),1.1% (inactive)
10,CC(C)c1nc(SCc2c(F)cccc2Cl)c2c(=O)n(C)c(=O)n(C)c2n1,70.4% (active)
11,CCN1C(=O)c2cccc3c(S(=O)(=O)Nc4ccccc4OC)ccc1c23,15.9% (inactive)
12,COc1ccc(/C=N/n2c(N)nc3ccccc32)cc1OC,-9.4% (inactive)
13,O=C1NCCCC2c3c(cc(Br)c(O)c3Br)OC12N1CCOCC1 (stereo unspecified),-3.5% (inactive)
14,COc1ccc(C(=O)Oc2ccc(C(C)=O)cc2)c(OC)c1,3.6% (inactive)
15,COc1cc(C(=O)Oc2c(CN3CCOCC3)cc(Cl)c3cccnc23)cc(OC)c1OC,18.4% (inactive)
16,OC(COCc1cccs1)CN1CCN(c2ccccn2)CC1 (stereo unspecified),2.8% (inactive)
17,CNC(=O)C1C2C=CC3(O2)C1C(=O)N(C1CC1)C3C(=O)NCc1ccc(OC)cc1 (stereo unspecified),3.6% (inactive)
18,O=C(Cn1c(CN2CCCCC2)nc2ccccc2c1=O)NCc1ccco1,-21.9% (inactive)
19,CCN(CC)C(=O)Oc1ccc2c(=O)c(-c3ccccc3)coc2c1,-28% (inactive)
20,COC(=O)Nc1ccc(Oc2ccccc2)cc1,-4.1% (inactive)
21,CCCCn1nc(NC(=O)c2cccs2)c2cc3cc(OC)ccc3nc21,23.2% (inactive)
22,CCSc1nnc(NC(=O)CSc2nnc(Cc3cccn3C)n2-c2ccc(F)cc2)s1,49.5% (inactive)
23,O=C(N1CCN(c2ccccn2)CC1)N1c2ccccc2Sc2ccccc21,66.6% (active)
24,CCOC(=O)C1CCN(c2ncnc3c2cnn3-c2ccccc2)CC1,2.3% (inactive)

row,Structure (SMILES),cytotoxicity
1,Cc1cccc(NC(=O)CSc2nnc(-c3ccccc3)n2N)c1C,-15% (inactive)
2,COc1ccc(-n2cnnc2SCC(=O)N(C)C2CCS(=O)(=O)C2)cc1 (stereo unspecified),3.5% (inactive)
3,O=C(O)CCCNc1cc(N2CCC3(CC2)OCCO3)c2noc3c2c1C(=O)c1ccccc1-3,40.2% (inactive)
4,Oc1ccc(Nc2nc(NCC3CCCO3)c3ccccc3n2)cc1 (stereo unspecified),46.8% (inactive)
5,CC(=O)Nc1ccc(S(=O)(=O)c2ccc(N)cc2)cc1N,-5.2% (inactive)
6,O=C(O)CCN(CCC(=O)O)S(=O)(=O)c1ccccc1,-5.5% (inactive)
7,O=C(Nc1nc2ccccc2n1CCN1CCCCC1)c1ccco1,-5% (inactive)
8,COc1cccc(NC(=O)COC(=O)c2cccnc2)c1,-8.8% (inactive)
9,NC(=O)c1c(NC(NC(=O)c2ccco2)(C(F)(F)F)C(F)(F)F)sc2c1CCCC2,51.3% (active)
10,C/C=C/Cn1c(N(C)Cc2ccccc2)nc2c1c(=O)[nH]c(=O)n2C,5.8% (inactive)
11,N#CC1=C(N)NC(SCC(=O)O)=C(C#N)C12CCCC2,-1.2% (inactive)
12,CS(=O)(=O)c1ccc2nc(NC(=O)Cc3ccccc3)sc2c1,2.6% (inactive)
13,CCNc1nc(CC)nc2c1oc1ccccc12,-17.1% (inactive)
14,COc1ccc(NC(=O)c2ccc(-n3nc(C)c[n+]3[O-])cc2)cc1,-7.1% (inactive)
15,N#Cc1c(/N=C/c2ccco2)sc2c1CCC2,0.3% (inactive)
16,CCn1c(=O)cc(OCC(=O)Nc2cc(C)ccn2)c2ccccc21,-3.3% (inactive)
17,COC(=O)Cc1cc(=O)n(-c2nc3ccccc3[nH]2)[nH]1,4.2% (inactive)
18,CCOC(=O)N1CCN(C(=O)c2cn(C)c(=O)c3c2c2ccccc2n3C)CC1,4.1% (inactive)
19,CCOC(=O)CC(=O)Nc1nnc(CC(C)C)s1,-10.3% (inactive)
20,CCOC(=O)C1CCN(C(=O)C2CC(=O)N(c3ccc(C)cc3)C2)CC1 (stereo unspecified),-13.4% (inactive)
21,O=C1c2ccccc2NC(c2ccco2)N1O (stereo unspecified),9.4% (inactive)
22,Cc1nc(-c2ccccc2)cc(=O)[nH]1,6.9% (inactive)
23,COc1ccc(-c2cc(C(F)(F)F)nc(SCCC(=O)NCc3ccco3)n2)cc1,-8.8% (inactive)
24,COc1ccc(C(=O)CSc2nnc(-c3ccoc3C)n2CC2CCCO2)cc1 (stereo unspecified),-33% (inactive)

row,Structure (SMILES),cytotoxicity
1,COc1ccc(C2C(C(=O)N3CCCC3)CC(=O)N2c2ccc(OC)cc2)cc1 (stereo unspecified),1.8% (inactive)
2,CS(=O)(=O)N1CCN(c2nc(-c3ccccc3)cs2)CC1,11.2% (inactive)
3,Cc1cccc(NC(=O)c2cnc3sccn3c2=O)c1C,0.5% (inactive)
4,COc1ccc(C)cc1NC(=O)c1nnn(Cc2cc(C)ccc2C)c1N,-4% (inactive)
5,CCCCOC(=O)Nc1ccccc1C(N)=O,-5.7% (inactive)
6,O=C(Cc1ccc(-c2ccccc2)cc1)N1CCOCC1,-4.1% (inactive)
7,COc1ccc(C(=O)N2CCc3cc(OC)c(OC)cc3C2)cc1OC,-3.5% (inactive)
8,N#CCSc1nnc2c(Cl)cc(Cl)cn12,7.2% (inactive)
9,COc1cc2nc(N3CCN(C(=O)c4ccco4)CC3)nc(N)c2cc1OC,90.2% (active)
10,CCC(c1nnnn1Cc1ccco1)N(Cc1ccccc1OC)Cc1cc2cc(C)ccc2[nH]c1=O (stereo unspecified),-7.4% (inactive)
11,O=C(OCN1C(=O)c2ccccc2C1=O)c1ccccc1,2.9% (inactive)
12,FC(F)(F)c1cc(-c2ccco2)nc(NCc2ccco2)n1,-0.2% (inactive)
13,Cc1nc(SCC(=O)NCc2ccco2)c2c3c(sc2n1)CCCC3,2.5% (inactive)
14,CC(=O)c1sc(NC(=O)C=C(C)C)nc1C,-0.4% (inactive)
15,O=C(O)CSc1nnc(-c2ccccc2)o1,19.6% (inactive)
16,Cc1ccc(-c2nnc3ccc(SCC(=O)N4CCCCC4)nn23)cc1,-7% (inactive)
17,N=c1cc(C2(O)CCCCC2)n2c(nc3ccccc32)s1,59% (active)
18,CCN(CC)C(=O)CSC1=C(C#N)C(c2ccco2)C(C(=O)OCCOC)=C(C)N1 (stereo unspecified),-15.8% (inactive)
19,Oc1ccccc1-c1nc(NCC2CCCO2)c2ccccc2n1 (stereo unspecified),50.1% (active)
20,Cc1onc(-c2ccccc2)c1C(=O)NCc1ccco1,9% (inactive)
21,Cc1ncoc1C(=O)Nc1ccc(Oc2ccccc2)cc1,-7.3% (inactive)
22,COc1ccc(-c2nnc3sc(-c4c(OC)cccc4OC)nn23)cc1,10.6% (inactive)
23,CCOc1ccc(-c2nn3c(-c4ccc(F)cc4)nnc3s2)cc1,9.9% (inactive)
24,Cc1cc2c(N=O)c(NO)ccc2[nH]1,79.2% (active)
